# Screens: PubChem BioAssay, National Center for Advancing Translational Sciences (NCATS)
# Sampled rows, rich in hits. Any-hit rate of the full collection: about 19%.
# HT1080 IDH1KD tx: qHTS for induction of synthetic lethality in tumor cells producing 2HG: qHTS for the HT-1080-IDH1KD cell line; HT-1080 IDH1 knockdown viability, ATP luminescence, 48 h; Potency, µM (doses to about 46.1 µM), for inactives: at the highest dose activity, negative = toxicity, hits mostly cytotoxic; actives 2% (n = 360,000);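 also: potency is read from the fitted curve at half-maximal effect; 0% = DMSO wells and -100% = cell-free medium wells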
#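 Using the IDH1-knockdown HT-1080 line run in the same batch and compound series as the NT line, viability after 48 h at 37 °C was determined by CellTiter-Glo luminescence and expressed as % activity.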
# TDP1 cell noCPT: qHTS for Inhibitors of human tyrosyl-DNA phosphodiesterase 1 (TDP1): qHTS in cells in absence of CPT; DT40 Tdp1-/- hTDP1 cells, no CPT, ATP luminescence, 48 h; Potency, µM (titrated, usually from 46.2 µM), for inactives: top-dose activity change, negative = growth inhibition, hits mostly inhibitors; actives 15% (n = 420,000); also: potency is read from the fitted curve at half-maximal effect; nearly all actives have a fitted effect of over 55% in size
#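 Growth of hTDP1-complemented DT40 Tdp1-knockout cells is measured by ATP luminescence after at least 48 hr compound exposure at 37 °C, with DMSO substituting for the 20 nM CPT used in the parallel screen.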
# HT1080-NT tox: qHTS for induction of synthetic lethality in tumor cells producing 2HG: qHTS for the HT-1080-NT fibrosarcoma cell line | HT-1080-NT fibrosarcoma viability, CellTiter-Glo ATP luminescence, 48 h | Potency, µM (series often up to 46.1 µM), inactives show top-dose activity, negative = less viability, hits mostly cytotoxic | actives 1.6% (n = 360,000) | AID 686970, 2013;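 also: NT is the 2HG producing partner of a matched IDH1 knockdown line; potency is read from the fitted curve at half-maximal effect; 0% = DMSO-treated cells and -100% = media-only wells without cells; nearly all actives have a fitted effect of over 55% in size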
#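 Fibrosarcoma NT cells, 750 per well in 5% FBS RPMI, were exposed to compound for 48 hours. Viability: CellTiter-Glo luminescence.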
# IL1B secr inh: qHTS for Inhibitors of Inflammasome Signaling: IL-1-beta AlphaLISA Primary Screen; actives 4.7% (n = 360,000); THP-1 LPS/ATP IL-1B secretion, AlphaLISA, 16 h; stronger effect = lower value; activity change, % at 57.5 µM; in the data active = activity change below about -50%; inconclusive = mostly about -30% to -49%
#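 THP-1 cells pretreated 1 hr with compounds (up to 57.5 uM final), then stimulated with LPS (250 ng/mL final) plus ATP (1.25 mM final); secreted IL-1B measured by AlphaLISA after 16 hr, decreased signal indicating inhibition.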
# DT40 TDP1 CPT: qHTS for Inhibitors of human tyrosyl-DNA phosphodiesterase 1 (TDP1): qHTS in cells in presence of CPT; chicken DT40 Tdp1-/-;hTDP1 cells + 20 nM CPT, ATP luminescence, 48 h; Potency, µM (titrated, usually from 46.2 µM), inactives show at the highest dose activity change, negative = growth inhibition, hits mostly inhibitors; actives 12% (n = 420,000); also: potency is read from the fitted curve at half-maximal effect; nearly all actives have a fitted effect of over 55% in size
#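 Cell growth measured by CellTiter-Glo luminescence after a minimum 48 h, 37 C compound exposure with 20 nM CPT in Tdp1-knockout DT40 cells stably expressing hTDP1, seeded 400/well; qHTS titration format.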
# * = called active by the depositor; ? = inconclusive; . = not tested or not shown. Unless noted, calls follow the shape of the dose curve; as a rule, active = well fitted curve in the direction sought with a large enough effect; inconclusive = small, poorly fitted or top-dose-only effect, or another doubt; inactive = no such curve, though single readings can be large; an effect the other way counts as inactive or inconclusive. Unless noted, % is scaled to controls: 0 for no effect and ±100 for the full control effect.
SMILES,HT1080 IDH1KD tx,TDP1 cell noCPT,HT1080-NT tox,IL1B secr inh,DT40 TDP1 CPT
CCOC(=O)N1CCN(C(=O)CCN2C(=O)/C(=C\c3cccc(OC)c3)SC2=S)CC1,9.8%,14.6µM*,11.1%,8.9,-96.4%
CN(CC(=O)Nc1ccc(F)cc1)C(=O)c1cc(-c2cccs2)nn1-c1ccccc1,-2.5%,13µM*,-4.2%,-0.9,?
O=C(CCCCn1c(=O)[nH]c2ccsc2c1=O)N1CCN(c2cccc(Cl)c2)CC1,.,13µM*,.,.,16.4µM*
Cc1ccc(C)c(NC(=S)NNc2ccc(F)cc2F)c1,25.9µM*,?,25.9µM*,-100.3*,?
CC1(C)COC(c2ccc(F)c([N+](=O)[O-])c2)=N1,?,16.4µM*,?,-102.0*,16.4µM*
Cc1ccc(F)c([C@H]2[C@H]3C=CC[C@@H](C)[C@@H]3C(=O)N2Cc2ccccc2)c1,-17.3%,?,-2.3%,91.0,?
CCCSc1ncc(Cl)c(C(=O)Nc2ccc(S(=O)(=O)N3CCC(C)CC3)cc2)n1,.,14.6µM*,.,.,?
CCOC(=O)c1ccc(Oc2nc(NC)nc(Nc3ccccc3)n2)cc1,2.5%,?,-5.3%,17.4,?
CCCN1CCN(CCCNC(=O)C(CC)n2nc(C)c3sc4ccccc4c3c2=O)CC1 (stereo not given),-0.3%,2.4%,-25.2%,0.0,-26.0%
CCOC(=O)c1ccc(S(=O)(=O)N2CCC(C(=O)OCC)CC2)cc1,?,-19.3%,8.4%,8.1,-3.0%
COc1ccc(NC(=S)NCCC(c2ccccc2)c2ccccc2)c(OC)c1,22.4µM*,15.8µM*,-20.3%,-0.3,17.8µM*
O=C(O)Cn1nnc(-c2ccc(OCc3cccc(C(F)(F)F)c3)cc2)n1,.,-2.3%,.,.,-2.8%
O=C(CNC(=O)Cc1ccccc1)NCC(=O)OCC(=O)c1cccc2ccccc12,11.8%,17.8µM*,5.3%,10.5,?
CC(=O)N(Cc1ccccc1C)c1cccc(C)c1C,14.0%,-24.5%,-2.1%,27.2,-14.0%
COc1ccccc1NC(=O)CSc1nc2ccccc2cc1Cc1ccccc1,0.8%,?,-4.5%,-7.9,?
COc1ccccc1NC(=O)CN(Cc1ccco1)C(=O)c1ccc(-n2nc(C)cc2C)cc1,2.3%,16.4µM*,7.4%,-3.8,?
CCOC(=O)CC(S(=O)(=O)c1ccccc1)S(=O)(=O)c1ccccc1,20.6µM*,0.651µM*,?,?,0.581µM*
Nc1cc(=O)nc(SCC(=O)Nc2ccc(F)cc2)n1CCc1ccccc1,.,-16.2%,.,.,1.3%
CN1CCN(Cc2cn[nH]c2-c2ccc(F)cc2F)[C@@H](c2ccccc2)C1,-11.6%,-14.4%,-1.1%,?,0.0%
FC(F)Sc1ccc(NC(=S)NCc2ccccc2)cc1,20.6µM*,?,?,-92.0*,25.9µM*
N#Cc1ccc(COc2ccc(CCO)cc2-n2nc3ccccc3n2)cc1,?,16.4µM*,-26.2%,10.6,?
O=C(CN1C(=O)NC2(CCCC2)C1=O)OCC(=O)c1cccc(Cl)c1,-4.2%,-25.0%,4.6%,13.6,6.0%
CC(N)c1ccc(Cl)cc1Cl (stereo not given),-22.1%,-1.6%,-1.9%,-0.9,3.4%
CCn1nnnc1NCc1ccc(SC)cc1,7.1%,9.2%,-0.3%,-77.5*,-3.3%
COc1cc(C(=O)Nc2nnc(-c3sccc3C)s2)cc(OC)c1OC,14.6µM*,-21.8%,?,-8.8,?
SMILES,HT1080 IDH1KD tx,TDP1 cell noCPT,HT1080-NT tox,IL1B secr inh,DT40 TDP1 CPT
Cc1ccc(SCc2cc(=O)c3c(=O)n(-c4ccccc4)[nH]c3[nH]2)cc1,7.9%,-15.4%,15.3%,-4.0,21.7%
Cc1cccc(CSc2nc(=O)c3c(n2C)NC(=O)CC3c2cc(F)cc(F)c2)c1 (stereo not given),.,6.51µM*,.,.,9.2µM*
Cc1ccc(Cn2c(CN(C)Cc3ccccc3)nc3c2c(=O)n(C)c(=O)n3C)cc1,-7.5%,?,-1.4%,-9.3,?
COCCN1C(=O)Cc2c1nc(N)c1c(N)nc(N3CCN(c4ccc(F)cc4)CC3)c(C#N)c21,-4.4%,2.06µM*,0.2%,34.8,8.2µM*
Nc1nc(SCC(=O)N2CCOCC2)[nH]c(=O)c1-c1ccccc1,13.0%,0.0%,19.7%,2.6,-25.7%
C[C@@H]1CN([C@H](C)CO)C(=O)c2cc(Br)cnc2O[C@@H]1CN(C)Cc1ccc(-c2ccccc2)cc1,-1.3%,?,?,-10.4,?
CCOc1ccc(N(CC)S(=O)(=O)N2CCCC(C(=O)NCc3ccccc3OCC)C2)cc1 (stereo not given),.,16.4µM*,.,.,?
CC(NC(=O)C1CCCN1C(=O)OC(C)(C)C)C(=O)OCc1ccccc1 (stereo not given),13.9%,?,2.9%,39.0,23.1µM*
CC(C)N1C(=O)/C(=C/c2nc3ccccc3c(=O)n2-c2ccccc2)c2ccccc21,?,23.1µM*,-28.8%,-95.5*,20.6µM*
O=C(CN(C(=O)CSc1nnc(COc2ccccc2)o1)c1ccc(F)cc1)NC1CCCC1,-6.6%,?,7.1%,-25.7,?
COC(=O)c1cccc(S(=O)(=O)N2CCC(NC(=O)NC34CC5CC(CC(C5)C3)C4)CC2)c1,-0.8%,20.6µM*,1.4%,-13.3,23.1µM*
O=C(Nc1cccc2c1CCCC2)C1CCN(c2nnnn2-c2ccccc2)CC1,-2.8%,16.4µM*,7.6%,13.1,?
CC(=O)c1cccc(NC(=O)CN2C(=O)c3ccccc3C2=O)c1,3.8%,17.5%,9.5%,35.4,40.1%
CCCCCC(=O)Nc1cccc(C2=NOC3(C2)C[C@@H](C(N)=O)N(C(=O)C2(C)CC2)C3)c1 (stereo not given in full),5.1%,-8.2%,7.9%,19.5,3.0%
COc1ccc(C2/C(=C(/O)c3ccccc3)C(=O)C(=O)N2C)cc1OC (stereo not given),6.8%,-5.2%,9.1%,6.3,-3.7%
CCNC(=S)NNC(=O)c1cc(-c2cccc(OC)c2)nc2ccccc12,5.2%,16.4µM*,8.2%,1.9,?
CNC(=O)Cn1nc(-c2ccc(Cl)cc2)c2ccccc2c1=O,5.5%,17.8%,13.1%,12.0,21.9%
CCOc1cccc(C(=O)Nc2ccc(N(CC)CC)cc2)c1,-27.2%,?,-26.1%,-14.1,20.6µM*
O=C(NCC(=O)N1CCc2ccccc2C1)c1ccccc1Cl,21.0%,0.4%,21.2%,7.5,6.4%
O=C(c1cc([N+](=O)[O-])ccc1N1CCOCC1)N1CCOCC1,2.9%,18.9%,1.0%,-7.2,-12.7%
